The results in this text go back to PubChem BioAssay AID602144 (Vanderbilt Specialized Chemistry Center, 2011).

Molecules are shown by their SMILES. A number with no mark means an inactive call. The source made the active and inactive calls. Rule as the data show it: active = remaining activity below about 50%; inactive = the rest.

In the experiment the target is Phospholipase D1 (Homo sapiens) (UniProt Q13393). The experiment is described as follows: PLD1 inhibitors in cells, Calu-1 cells, single concentration (AID 602144).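 Also: tested at 200 nM.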 The conditions noted are these: cellular PLD1 activity, active compounds read low.
Phospholipase D1 (Homo sapiens), sequence (Q13393 whole entry, looked up): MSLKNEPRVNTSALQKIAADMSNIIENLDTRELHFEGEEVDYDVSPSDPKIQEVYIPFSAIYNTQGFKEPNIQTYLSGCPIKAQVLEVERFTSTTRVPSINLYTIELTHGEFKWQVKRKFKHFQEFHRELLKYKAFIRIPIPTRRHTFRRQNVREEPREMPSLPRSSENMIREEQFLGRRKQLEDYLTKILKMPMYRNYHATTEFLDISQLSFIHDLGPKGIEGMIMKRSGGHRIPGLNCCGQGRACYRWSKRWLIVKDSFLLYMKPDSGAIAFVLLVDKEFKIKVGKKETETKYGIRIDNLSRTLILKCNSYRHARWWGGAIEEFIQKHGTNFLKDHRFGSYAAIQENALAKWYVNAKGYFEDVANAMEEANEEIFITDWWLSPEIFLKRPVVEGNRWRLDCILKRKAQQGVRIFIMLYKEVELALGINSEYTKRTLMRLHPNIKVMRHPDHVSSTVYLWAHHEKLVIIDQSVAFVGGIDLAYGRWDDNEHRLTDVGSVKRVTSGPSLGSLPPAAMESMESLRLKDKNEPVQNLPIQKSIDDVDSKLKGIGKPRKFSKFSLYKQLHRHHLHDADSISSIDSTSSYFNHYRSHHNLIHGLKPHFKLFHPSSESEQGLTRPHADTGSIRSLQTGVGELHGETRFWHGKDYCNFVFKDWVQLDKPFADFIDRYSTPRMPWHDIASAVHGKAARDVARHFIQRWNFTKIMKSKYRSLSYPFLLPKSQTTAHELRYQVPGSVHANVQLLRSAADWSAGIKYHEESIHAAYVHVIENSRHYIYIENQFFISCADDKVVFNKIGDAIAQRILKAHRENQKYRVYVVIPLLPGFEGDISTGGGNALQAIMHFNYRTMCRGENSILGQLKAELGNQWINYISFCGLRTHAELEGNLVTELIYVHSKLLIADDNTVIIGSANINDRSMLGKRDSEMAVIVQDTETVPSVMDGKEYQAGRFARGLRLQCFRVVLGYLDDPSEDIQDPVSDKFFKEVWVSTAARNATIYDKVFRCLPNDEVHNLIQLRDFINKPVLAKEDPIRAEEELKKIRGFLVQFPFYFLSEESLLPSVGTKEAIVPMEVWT
Phospholipase D1 (Homo sapiens), sequence (Q13393 whole entry, looked up): as above
Turning to `O=C(NCCN1CCC2(CC1)C(=O)NCN2c1ccccc1)c1cnc2ccccc2c1`, the remaining activity is 130%.

For the compound `O=C(c1c(F)cccc1F)N(CCN1CCC2(CC1)C(=O)NCN2c1cccc(F)c1)C(=O)c1c(F)cccc1F`, the remaining activity is 97.9%.

Turning to `O=C(NCCN1CCC2(CC1)C(=O)NCN2c1ccc(F)c(F)c1)c1cc2cc(F)ccc2[nH]1`, the remaining activity was 69.1%.

On to `O=C(NCCN1CCC2(CC1)C(=O)NCN2c1ccccc1)c1ncccc1F`, for which the remaining activity is 110%.

For the compound `O=C(c1cnc2ccccc2c1)N1CCCC1CN1CCC(n2c(=O)[nH]c3ccccc32)CC1` (stereo not drawn), the remaining activity is 122%.

For the compound `CC1(C)C(C(=O)NCCN2CCC3(CC2)C(=O)NCN3c2ccccc2)C1(C)C`, the remaining activity was 104%.

Turning to `O=C(c1ccc2ccccc2c1)N1CC(N2CCC(n3c(=O)[nH]c4ccccc43)CC2)C1`, the remaining activity was 108%.

For the compound `O=C(NCCN1CCC2(CC1)C(=O)N(Cc1ccccc1)c1ccccc12)c1ccc2ccccc2c1`, the remaining activity was 98.9%.

With `O=C1c2ccccc2C(=O)N1CCCN1CCC2(CC1)C(=O)NCN2c1ccccc1`, the remaining activity is 84.6%.

Take `CC(C)[C@@H](CN1CCC2(CC1)C(=O)NCN2c1ccccc1)NC(=O)c1ccc2ccccc2c1`: the remaining activity was 20.7% (active).

Regarding `NC1(CN2CCC3(CC2)C(=O)NCN3c2ccccc2)CCCC1` (tested in a mixture with another compound), the remaining activity was 85.3%.

For `CC(C)(C)C(=O)NCCN1CCC2(CC1)C(=O)NCN2c1cccc(F)c1`, the remaining activity is 71.8%.

For `O=C(CCCl)NCCN1CCC2(CC1)C(=O)NCN2c1cccc(F)c1`, the remaining activity is 75.7%.

The remaining activity is the signal under treatment as a percentage of the control signal.
